Hits are enriched below; roughly 3.1% of the tested compounds scored in any of these assays.
CSC inhib: cancer stem cell viability inhibitors, primary screen, luminescence; cancer stem cell-like cells viability; inhibition, % at 7.5 µM; 300,000 tested, 1.1% active; AID 2717, 2010; in the data active = inhibition above about 75%; inconclusive = no clear call, values can overlap the other calls; tested in HMLE shEcad cells
PP1 counter: PP1-alpha phosphatase inhibitors, primary screen, counter-screen for PP5 inhibitor project, biochemical, fluorescence, OMFP substrate, single point; inhibition, % at 6.7 µM; 320,000 tested, 0.9% active; purified PP1alpha; Serine/threonine-protein phosphatase PP1-alpha catalytic subunit (Homo sapiens), P62136;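 active = inhibition above the mean inhibition of all tested compounds plus 3 SD, computed separately for each screening campaign, cut at about 15% in these data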
Target sequence (P62136 whole entry, looked up): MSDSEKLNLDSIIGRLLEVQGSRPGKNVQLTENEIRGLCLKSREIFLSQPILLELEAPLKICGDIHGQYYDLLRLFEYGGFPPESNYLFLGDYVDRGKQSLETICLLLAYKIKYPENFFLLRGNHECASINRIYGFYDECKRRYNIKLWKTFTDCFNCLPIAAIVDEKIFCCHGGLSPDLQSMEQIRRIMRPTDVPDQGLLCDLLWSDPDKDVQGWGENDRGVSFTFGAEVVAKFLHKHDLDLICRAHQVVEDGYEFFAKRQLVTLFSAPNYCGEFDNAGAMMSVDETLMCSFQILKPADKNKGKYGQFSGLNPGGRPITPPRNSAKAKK
PP5 primary: PP5 phosphatase inhibitors, primary screen, biochemical, fluorescence; purified PP5c, OMFP substrate fluorescence; inhibition, % at 6.7 µM; Serine/threonine-protein phosphatase 5 (Homo sapiens), P53041; 320,000 tested, 0.18% active; AID 1987, 2009;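 active = inhibition above the campaign's mean inhibition across all tested compounds plus 3 SD, cut at about 9.5% in these data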;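 also: 0% = DMSO only and 100% = 100 µM cantharidin control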
SKKanGAS inh: S. pyogenes SKKanGAS growth inhibitors in kanamycin, primary screen, streptokinase expression inhibitor project, SKKanGAS strain, BacTiter-Glo luminescence; 6 h; inhibition, % at 7.5 µM; 300,000 tested, 1.3% active;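 active = mean replicate score, as percent of positive control median, at least 50; inconclusive = mean below 50 but one replicate at or above 50; inactive = mean and every replicate below 50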;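 also: strain carries kanamycin resistance gene driven by streptokinase promoter and grows in 40 µg/ml kanamycin; loss of luminescence reflects streptokinase promoter inhibition or plain growth inhibition; 0% = median of DMSO wells and 100% = positive control at its reference dose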
Beta apoptosis: inhibitors of cytokine-induced beta cell apoptosis, primary screen, luminescence; 300,000 tested, 0.8% active; INS-1E cytokine-induced death, ATP luminescence, 48 h; percent of positive-control rescue, neutral wells zero; protection from apoptosis, % (concentration not given with the values);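 active = Every replicate reaches about 75%, or at least half do and their mean reaches it too, limit read from the data; inconclusive = At least half of replicates reach the limit but their mean does not; inactive = Under half of replicates reach the limit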;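 also: 0% = cytokine-treated negative control wells and 100% = positive control rescue; higher means more ATP so stronger rescue from cytokine killing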
PP1 confirm: PP1 phosphatase inhibitors, confirmation, biochemical, fluorescence, OMFP substrate, triplicate | shares compounds with PP1 counter | purified PP1alpha | inhibition, % at 6.7 µM | 1,900 tested, 52% active | AID 2358, 2010;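 active = mean PP1 inhibition above a set limit taken from the earlier primary screen, cut at about 15% in these data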
PP5 counter: PP5 phosphatase inhibition by PP1 hits, confirmation, counter-screen for PP1 inhibitor project, biochemical, fluorescence, triplicate; purified PP5c, OMFP fluorescence; 1,900 tested, 4% active; inhibition, % at 6.7 µM; shares compounds with PP1 counter; AID 2360, 2010;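 active = mean PP5 inhibition over triplicate wells above about 9.5% taken from the earlier PP1 screen, limit read from the data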
* marks the source's active call; other numbers are inactive results; ? = inconclusive; nt = no result given.

SMILES	CSC inhib	PP1 counter	PP5 primary	SKKanGAS inh	Beta apoptosis	PP1 confirm	PP5 counter
CCOC(=O)c1csc(NC(=O)CN2CCCCC2)n1	nt	2	-1	0	nt	nt	nt
COc1ccc(COC(=O)CN2C(=O)NC3(CCCC3)C2=O)cc1F	-14	34*	0	-12	-2	-3	-3
Cc1ccc(C(=O)Nc2nnc(NC(=S)Nc3ccccc3)s2)cc1	?	21*	3	42	9	24*	0
C#Cc1ccc([C@H]2C=C(C(=O)N3CCN(Cc4ccccc4)CC3)O[C@@H](OCc3ccc(CO)cc3)C2)cc1	7	19*	2	17	6	20*	3
CC1=C(C(=O)Nc2ccccc2)C(c2ccco2)C(C#N)=C(SCc2ccccc2)N1 (stereo not given)	?	23*	3	7	20	0	-6
COc1ccc2c(c1)[nH]c1c(=O)n(/N=C/c3ccc(OC)c(CN4CCCC4)c3)cnc12	-22	-2	-1	9	7	nt	nt
CCC(=O)Nc1ccc(C(=O)COC(=O)c2nc3nccc(C)n3n2)cc1	-9	20*	2	nt	-4	8	0
COc1ccc(NC(=S)NC(NC(=O)c2cccc(Cl)c2)C(Cl)(Cl)Cl)c([N+](=O)[O-])c1 (stereo not given)	nt	18*	4	42	nt	6	1
O=C(NNc1nc2ccc(Cl)cc2s1)c1cc(-c2cccs2)nc2ccccc12	109*	25*	2	88*	6	30*	-4
O=C(N/N=C/c1ccccc1)c1ccco1	10	-4	-1	1	4	nt	nt
COc1ccc(NC(=O)CCN2CCN(Cc3ccccc3)CC2)c(OC)c1	12	0	0	3	3	nt	nt
Cc1cc(C(=O)N/N=C/c2cc(Br)ccc2OC(=O)c2ccccc2Cl)n[nH]1	nt	-1	1	17	nt	nt	nt
CCOc1ccc(N2CC(C(=O)N3CCN(C(=O)c4ccco4)CC3)CC2=O)cc1 (stereo not given)	-5	-1	0	-10	-3	nt	nt
CCOC(=O)CSc1ncc(OC)c(Sc2ccc(OC)cc2)n1	5	0	3	2	-7	nt	nt
Cc1nnc(C)n1/N=C/c1c(O)ccc2ccccc12	-12	0	1	-2	-3	nt	nt
Cc1sc2ncnc(NCC(c3ccccc3)N(C)C)c2c1C (stereo not given)	8	-1	1	2	9	nt	nt
C=C(C)C(=O)Nc1cccc(C2=NOC3(C2)C[C@@H](C(N)=O)N(C(=O)c2ccc(OC)cc2)C3)c1 (stereo not given in full)	-4	18*	0	-1	-4	7	-1
CCOc1ccc(NCc2nnc(SCC(=O)Nc3nc(-c4ccccc4)cs3)n2-c2ccccc2)cc1	-9	28*	2	-4	7	15	-3
COC(=O)c1sc(N2C(=O)C(O)=C(C(=O)c3ccc(C)o3)C2c2cccs2)nc1C (stereo not given)	-13	23*	2	45	-3	21*	0
COc1ccc2c(c1)CCC/C2=N\Nc1nc(C(=O)NN)cs1	nt	22*	2	15	nt	9	-4
CN(c1ccc(OCC(=O)NC2CCC(O)CC2)cc1)S(=O)(=O)c1ccc(Cl)cc1 (stereo not given)	nt	nt	nt	nt	-1	nt	nt
COCC(=O)Nc1ccc2c(c1)OCC(=O)N2Cc1ccc(C)cc1	-8	0	0	2	-7	nt	nt
Cc1ccccc1-n1c(=O)[nH]c(=O)c2c(N)c(C(=O)c3ccc(Cl)cc3)sc21	-15	5	-1	24	6	nt	nt
O=[N+]([O-])c1cc([N+](=O)[O-])c2cccnc2c1Oc1ccccc1O	20	6	2	21	-3	nt	nt
CCOc1ccc2nc3cc(NCc4ccc(OC)cc4)ccc3c(N)c2c1	121*	65*	15*	13	28	16*	38*
Cc1ccc2nc(NC(=O)COC(=O)CSc3nc(C)cc(C)n3)sc2c1	-5	-2	0	-2	-2	nt	nt
